This excerpt belongs to a sample that is enriched for hits.
Pf Dd2 growth: blocks in vitro growth of P. falciparum Dd2; Potency, µM (highest dose often 28.9 µM), without a hit: top-dose activity, negative = inhibition, actives largely listed as inhibitors; P. falciparum Dd2 growth, SYBR Green, 72 h; AID 1347417; hit rate 4.3% among 120,000; active = well fitted inhibition curve with a large enough effect;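 also: plate controls were DMSO vehicle for no effect and reference drug for full effect; nearly all actives have a fitted effect of over 65% in size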
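Readout: SYBR Green fluorescence, 485 nm excitation, 535 nm emission, after ~16 h lysis at 37C. Before that, Dd2-infected red cells (2.5% hematocrit) grew 72 h with compound, 29 uM top final concentration.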
Starred values were filed as active, the others as inactive; i = inactive; [ ] = remark or other dose. Potency is read from the fitted curve at half-maximal effect.

SMILES	Pf Dd2 growth
CCn1cnnc1CC1CCN(S(=O)(=O)c2ccc3c(c2)CCC3)C1 (centres undefined)	i
O=C(c1cc2ccc3cccnc3c2[nH]1)N1CCN(c2ccccc2)CC1	i
COc1ccc(CCNC(=O)C2CC(=O)N(CCc3ccccc3)C2)cc1OC (centres undefined)	70%
COc1ccc2c(c1)c(CN1CCC3(CC1)CC(O)CCO3)cn2C (centres undefined)	-2%
COc1ccc(Nc2nnc(-c3ccc(C)c(S(=O)(=O)NCc4nc5ccccc5[nH]4)c3)c3ccccc23)cc1	75%
O=C(O)C[C@@H]1CCN(C(=O)c2ccnc(Cl)c2)C[C@@H]1CCN1C[C@@H]2C[C@H](C1)c1cccc(=O)n1C2	-2%
CCN(C(=O)Cn1c(=O)n(Cc2ccc3c(c2)OCO3)c(=O)c2ccc(C(=O)NC3CCCCC3)cc21)c1cccc(C)c1	1.3µM*
CCN1c2cc(C(=O)NCc3ccccc3OC)ccc2C(=O)N2CCCCCC21 (centres undefined)	5µM*
CC1=C(C(=O)Nc2ccc(C)cc2C)C(c2ccc(C(=O)O)cc2)n2nc(SCc3ccccc3)nc2N1 (centres undefined)	-5%
CNC(=O)c1nnn2cc(C)[nH]c(=O)c12	53%
COc1ccc(C(=O)N2CC(c3nnc(-c4ccncc4)o3)C3(CCOCC3)C2)cc1 (centres undefined)	-21%
Cc1nc(C)c(C(=O)N2CCC3(CC2)CN(c2ncccn2)CC3CO)s1 (centres undefined)	-17%
CCc1nc2c(c(-c3ccc(O)cc3)n1)CN(Cc1ccnn1C)CC2	5%
Cc1ccc(C2=Nc3ccccc3N(CC(=O)NCc3ccc(F)cc3)C(=O)C2)cc1C	-17%
CCOCC(=O)N1CCC2(CC1)CC(c1ccccc1)C(=O)N2C (centres undefined)	-12%
O=C(Cc1cccc(F)c1)N1CCCN(c2cc(-c3ccc(Cl)cc3)[nH]n2)CC1	i
Cc1cc(C)n(-c2ccc(F)cc2CN2CCCC(CO)(Cc3ccccc3)C2)n1 (centres undefined)	8.9µM*
COc1ccc(N2CC3CCC(C2)N3C(=O)c2c(C)noc2C)cc1	3%
CN1CCCN(C[C@@H]2CN(S(C)(=O)=O)C[C@@H]2CO)CC1	-3%
Oc1ccc(-c2nc(C3CC3)nc3c2CN(Cc2ccsc2)CC3)cc1	7.1µM*
Cc1ccc(NC(=O)N2CCCN(C(=O)C3CC3)C(c3ccccc3)CC(=O)NCC2)cc1C (centres undefined)	i
CC(=O)N1C[C@@H]2CCCN3CCC[C@@H]([C@H]23)[C@H]1CCCC(=O)N(C)C	5%
Cc1ccc(C(=O)N2CC(c3nnc(C(C)C)o3)C3(CCOCC3)C2)cc1 (centres undefined)	12%
COc1cccc(-c2cc(C(=O)Nc3ccc(F)cc3)[nH]n2)c1	2.5µM*
Cc1ccc(NC(=O)Cn2c(=O)n(-c3ccccc3)c(=O)c3c2cc(C)n3C)cc1	i
SMILES	Pf Dd2 growth
CCOc1ccc(-n2c(-c3ccc(OC)cc3)cc3c2CC(C)(C)CC3=O)cc1	10%
CN(C)C(=O)c1ccc(OC2CCN(C(=O)c3ccc(F)c(F)c3)CC2)nc1	54%
CCCCS(=O)(=O)N1CCN(C2CCN(CCOC)C2=O)CC1 (centres undefined)	-11%
O=C(NC1CC1)c1ccccc1OC1CN(Cc2cccc(F)c2)C1	-14%
Cc1ccccc1NC(=O)Cn1c(-c2cccc(Cl)c2)nc(C)c(CCO)c1=O	i
COc1ccc(-c2ccc3nc(-c4cc(F)cc(F)c4)oc3c2)c(OC)c1OC	4%
CCOc1ccc(CCNC(=O)c2nn(-c3ccc(OC)c(Cl)c3)c(=O)c3c2c2ccccc2n3C)cc1OCC	2.8µM*
CCn1cc(S(=O)(=O)N2CCC(Cc3nncn3C)C2)cn1 (centres undefined)	15%
Cc1ccc(F)cc1NC(=O)c1ccc(Cn2nc(N3CCN(c4ccccc4)CC3)ccc2=O)o1	11µM*
N#Cc1ccccc1S(=O)(=O)N[C@H]1CO[C@H]2[C@@H]1OC[C@H]2OC(=O)Nc1ccc(Oc2ccccc2)cc1	i
COCCNC(=O)[C@H]1C[C@H](Oc2cccnc2)CN1C(=O)c1cccc(OC)c1	3%
O=C(NC1CCCCC1)N1Cc2[nH]cnc2C[C@H]1c1nc(-c2ccc3ccccc3c2)no1	i
COc1cc2c(cc1OC)C(COc1ccc3c(C)cc(=O)oc3c1)N(C(=O)c1ccc(C)cc1)CC2 (centres undefined)	11µM*
COc1ccc(-c2cc(N3CCCC(NC(=O)Cc4cccs4)C3)n[nH]2)cc1 (centres undefined)	-11%
COc1cc(C2CC(=O)N(Cc3ccc(F)cc3)c3ccccc3S2)cc(OC)c1OC (centres undefined)	1.1µM*
Cc1noc(C)c1-c1cc(-c2cnn(C)c2)cn2cncc12	-9%[44.1 µM]
Cc1ccccc1C(=O)NCc1nnc2c(-c3nc(C(C)C)no3)cccn12	i
COc1ccc(C(CNC(=O)COc2cc(C)cc(C)c2)N2CCCCC2)cc1 (centres undefined)	i
CC(=O)N1CCN(C(=O)c2c(C)oc3c2CN(Cc2ccc(F)cc2)CC3)CC1	-1%
CCOC(=O)CC1c2cc(OCC)c(OCC)cc2CCN1C(=O)Nc1cccc(Cl)c1 (centres undefined)	-23%
Cc1ccc(-c2nn(-c3cccc(F)c3)cc2CN(C)CCO)o1	7.9µM*
Cc1ccc(NC(=O)CCC2CCN(C(=O)c3ccccc3)CC2)cc1F	i
COc1ccc(N2CCN(C(=O)CSc3n[nH]c(-c4ccccc4)n3)CC2)cc1	6%
O=C1CCN(C(=O)[C@@H]2CCCN2C(=O)NC2CCCCC2)CCCCCCN1	4%
